This note sets out measurements from PubChem BioAssay.

Activity calls are given as the source filed them.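 The calls were made as follows, unless noted: active = inhibition of the reporter signal at or above 50%; inactive = inhibition below 50%.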

Test [1] is described as follows: inhibitors of TNFa-induced NFkB p65 translocation, primary screen, imaging, HUVEC, MLSMR starter and 10KST1 sets (AID 438;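 active = inhibition above 20% together with a positive visual image hit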;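 also: compound added about 3h40 before a 20 min TNFalpha stimulation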;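 as to inhibition: signal is the nuclear over cytoplasmic p65 intensity ratio per well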). The conditions noted are these: HUVEC TNFa-induced p65 nuclear translocation; cell count: measured here: nuclei count (cytotoxicity indicator), at 2.08 µM; inhibition: at 2 µM, stronger effect = higher value, 0% TNFa-plus-vehicle, 100% no-TNFa wells.
The nature of test [2]: inhibitors of mutant huntingtin aggregation, primary screen, imaging, exon1htt(103Q)mCFP cells, high-content imaging (AID 483;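 active = visual image review flags a hit and inhibition of aggregation exceeds 20%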;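 also: compound exposure lasted 3 days before fixation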;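 as to nuclei count: percent of the per-plate median nuclei count of sample wells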). The conditions noted are these: exon1htt(103Q)mCFP cell line, aggregate imaging, at 2 µM; inhibition of aggregation: stronger effect = higher value; nuclei count: measured here: cell count, toxicity.
A short description of test [3]: inhibitors of E-selectin induction by TNFa, primary screen, imaging, HUVEC, immunofluorescence, MLSMR starter and 10KST1 sets (AID 487;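 active = visually confirmed hit in the image check and inhibition above 20%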;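 as to inhibition: signal is fraction of cell area covered by stained E-selectin grains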;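 as to nuclei count: 100% = median nuclei count of all wells on the same plate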). Conditions: HUVEC TNFalpha-induced E-selectin immunofluorescence imaging, at 2 µM; inhibition: stronger effect = higher value; nuclei count: measured here: cell number, toxicity.
Test [4] deals with Voltage-gated potassium channel subunit beta-2 (Rattus norvegicus) (UniProt P62483). Briefly: KvBeta enzyme negative modulators, primary screen, biochemical, NADPH fluorescence (AID 622;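 active = fluorescence slope higher than the sample average by over 3 SD, cut at about -0.22 in these data, passing the limit was not always enough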;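 also: slope of raw intensity against log time taken from 70 to 1610 s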). Conditions: recombinant KvBeta, 4-cyanobenzaldehyde reduction, at 10 µM, stronger effect = higher value.
The target is the same in test [5]. Briefly: KvBeta positive modulators, primary screen, biochemical, NADPH fluorescence (AID 623;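 active = NADPH fluorescence slope more negative than the mean of all samples by about 3 SD, 99.7% confidence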;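 also: fluorescence intensity change per second fitted from 20 to 320 s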). Conditions: Recombinant KvBeta, NADPH fluorescence decrease slope, 10 min; at 10 µM; stronger effect = lower value.
Test [6] addresses Alpha-2C adrenergic receptor (Homo sapiens) (UniProt P18825). As to the kind of experiment: modulators of alpha2C/GIRK thallium flux, primary screen, cell-based, HEK293 alpha2C/GIRK1/2 (AID 624;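 active = fluorescence slope after compound addition differing from the mean of all screened samples at 99.7% confidence, in either direction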;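 also: slope of fluorescence ratio to pre-addition baseline per second over 15 to 24 s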). The conditions noted are these: thallium flux BTC fluorescence, at 10 µM, actives lie on both sides.
Test [7] is described as follows: inhibitors of Sendai virus-induced IRF3 signaling, primary screen, TLR/RLR signaling modifier project, cell-based, Sendai virus stimulus, luciferase, 10K MLSCN set (AID 602276;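 active = inhibition at or above 50% at 10 µM; inactive = inhibition below 50%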;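 also: firefly luciferase from ISG56 promoter only with Renilla not read in this screen; 0% = Sendai virus plus DMSO and 100% = medium plus DMSO without virus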). Conditions: HEK293 RL24 IRF3 luciferase reporter, at 10 µM, stronger effect = higher value. On the technique in general: Reporter assays use an easily measured gene product as a stand-in for the process of interest.

Test [8] in a line: inhibitors of poly I:C-induced TLR3 signaling, primary screen, cell-based, poly I:C stimulus, luciferase, 10K MLSCN set (AID 602277). The conditions noted are these: HEK293-TLR3 RL24 IRF3 luciferase reporter, at 10 µM, stronger effect = higher value.

Sequence of Alpha-2C adrenergic receptor (Homo sapiens) (P18825 whole entry, looked up): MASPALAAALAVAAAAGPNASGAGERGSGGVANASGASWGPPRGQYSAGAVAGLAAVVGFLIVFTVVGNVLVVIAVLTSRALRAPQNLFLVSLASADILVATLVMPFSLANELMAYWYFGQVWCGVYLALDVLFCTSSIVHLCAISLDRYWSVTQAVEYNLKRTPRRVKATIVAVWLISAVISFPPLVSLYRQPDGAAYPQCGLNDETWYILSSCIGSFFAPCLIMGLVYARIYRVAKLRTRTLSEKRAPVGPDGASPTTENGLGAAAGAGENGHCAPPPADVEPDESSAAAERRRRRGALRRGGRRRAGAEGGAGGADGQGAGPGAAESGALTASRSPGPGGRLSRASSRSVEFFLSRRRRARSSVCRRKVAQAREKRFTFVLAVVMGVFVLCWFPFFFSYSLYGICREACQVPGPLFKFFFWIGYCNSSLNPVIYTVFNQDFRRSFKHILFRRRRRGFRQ
Sequence of Voltage-gated potassium channel subunit beta-2 (Rattus norvegicus) (P62483 whole entry, looked up): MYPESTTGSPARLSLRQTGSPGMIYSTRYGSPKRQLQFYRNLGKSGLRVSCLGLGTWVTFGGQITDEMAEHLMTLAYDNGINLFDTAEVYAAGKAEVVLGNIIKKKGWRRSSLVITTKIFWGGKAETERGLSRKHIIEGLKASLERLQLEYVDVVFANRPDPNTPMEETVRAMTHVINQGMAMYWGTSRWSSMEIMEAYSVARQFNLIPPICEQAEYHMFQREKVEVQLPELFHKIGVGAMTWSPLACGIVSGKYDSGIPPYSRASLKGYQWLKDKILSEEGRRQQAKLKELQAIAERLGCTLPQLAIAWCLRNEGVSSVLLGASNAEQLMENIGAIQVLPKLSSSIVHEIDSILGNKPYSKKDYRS

As for `CC1CCCN(C(=O)CN2CCN(C(=O)c3ccco3)CC2)C1` (stereo not given), the cell count in test [1] turned out to be 238. The inhibition (commonly the relative decrease from the control value, in per cent) in test [1] is 0.4% (inactive); in test [3] it was -18.8% (inactive); in test [7], 7.97% (inactive); in test [8] it was 14.7% (inactive). Moreover, the inhibition of aggregation in test [2] is 20.8% (inactive). Further, the nuclei count in test [2] was determined as 76%; in test [3], 152%. Further, the fluorescence slope in test [4] is -0.596 (inactive). Further, the NADPH fluorescence slope in test [5] is -6.2e-05 (inactive). The slope in test [6] was 0.00367 (inactive).

For the compound `CC1=C(C(=O)NCc2ccccn2)C2(CCC(C)CC2)OC1=O` (stereo not given), the cell count in test [1] was found to be 759. Besides, the inhibition in test [1] was -5% (inactive); in test [3] it was 19.6% (inactive); in test [7], 12.1% (inactive); in test [8], 26.9% (inactive). Further, the inhibition of aggregation in test [2] is 16.1% (inactive). Also, the values for the nuclei count in test [2] and in test [3] were 91.3% and 110%, respectively. The fluorescence slope in test [4] is -0.521 (inactive). Moreover, in test [5], the NADPH fluorescence slope was -2.4e-05 (inactive). The slope in test [6] is 0.00608 (inactive).

In the case of `Cc1cc(Nc2ccccc2F)n2ncnc2n1`, the cell count in test [1] worked out at 542. The inhibition is 14.8% (inactive) in test [1], -59.1% (inactive) in test [3], -1.22% (inactive) in test [7] and 12.8% (inactive) in test [8]. Moreover, the inhibition of aggregation in test [2] is -3.9% (inactive). Besides, the values for the nuclei count in test [2] and in test [3] were 137% and 111%, respectively. For the same compound, the fluorescence slope in test [4] is -0.566 (inactive). Further, the NADPH fluorescence slope in test [5] was -2.7e-05 (inactive). For the same compound, in test [6], the slope is 0.00578 (inactive).

Take `Cc1cc(S(=O)(=O)N(Cc2ccccc2)Cc2ccc(N(C)C)cc2)ccc1-n1cnnn1`: in test [1], the cell count was 793. The inhibition is 3.3% (inactive) in test [1], -58.8% (inactive) in test [3], 15.7% (inactive) in test [7] and 36.4% (inactive) in test [8]. Besides, in test [2], the inhibition of aggregation is -7.8% (inactive). Further, the nuclei count is 94.8% in test [2] and 130% in test [3]. Moreover, the fluorescence slope in test [4] was -0.293 (inactive). The NADPH fluorescence slope in test [5] was -5.5e-05 (inactive). Moreover, in test [6], the slope was 0.00447 (inactive).

Regarding `CC(C)CN(CC(C)C)C(=O)C12CCC(C)(C(=O)C1)C2(C)C` (stereo not given), the cell count in test [1] worked out at 720. Further, the inhibition in test [1] is -10.4% (inactive); in test [3], -45.3% (inactive); in test [7], -21.4% (inactive); in test [8] it was -2.9% (inactive). In addition, the inhibition of aggregation in test [2] is 13.7% (inactive). In addition, the nuclei count in test [2] is 99.8%; in test [3], 115%. The fluorescence slope in test [4] is -0.452 (inactive). Also, in test [5], the NADPH fluorescence slope was 0.000106 (inactive). Also, the slope in test [6] was 0.00697 (inactive).

In the case of `O=S1(=O)C=C(Sc2nnc(-c3ccccc3)o2)c2ccccc21`, in test [1], the cell count turned out to be 237. Besides, the inhibition in test [1] was 7.4% (inactive); in test [3] it was -55.3% (inactive); in test [7], 12.3% (inactive); in test [8] it was 66.1% (active). Besides, the inhibition of aggregation in test [2] is 0.8% (inactive). For the same compound, the nuclei count in test [2] was 93.4%; in test [3] it was 109%. Further, in test [4], the fluorescence slope was -0.479 (inactive). Further, in test [5], the NADPH fluorescence slope was -5.2e-05 (inactive). In test [6], the slope was 0.00503 (inactive).

In the case of `C=CCn1c(COc2cccc(C)c2)nnc1SCC(=O)NC(=O)NCc1ccco1`, the cell count in test [1] was 365. For the same compound, the inhibition in test [1] was -10.6% (inactive); in test [3], 6.1% (inactive); in test [7] it was 16.1% (inactive); in test [8], 30.1% (inactive). Moreover, in test [2], the inhibition of aggregation is 23.8% (inactive). In addition, the nuclei count came to 86.7% in test [2] and 113% in test [3]. Moreover, the fluorescence slope in test [4] was -0.405 (inactive). The NADPH fluorescence slope in test [5] was 3.1e-05 (inactive). Further, the slope in test [6] was 0.00673 (inactive).

As for `Cc1cc(C(=O)CSCCCn2c(=O)[nH]c3ccccc32)c(C)n1C`, the cell count in test [1] turned out to be 494. In addition, the inhibition is -3.3% (inactive) in test [1], -68.3% (inactive) in test [3], -10.6% (inactive) in test [7] and -5.21% (inactive) in test [8]. Besides, the inhibition of aggregation in test [2] was 28.4% (inactive). In addition, the figures for the nuclei count in test [2] and in test [3] were 84.7% and 113%, respectively. Further, the fluorescence slope in test [4] was -0.604 (inactive). In addition, the NADPH fluorescence slope in test [5] is -9.1e-06 (inactive). In test [6], the slope was 0.00689 (inactive).

`COc1ccc(C)cc1S(=O)(=O)N(C)CC(=O)Nc1ccc2c(c1)OCCO2`: the cell count in test [1] turned out to be 489. The inhibition in test [1] was -8.1% (inactive); in test [3] it was 22.5% (inactive); in test [7], -4.31% (inactive); in test [8], -10.2% (inactive). In addition, in test [2], the inhibition of aggregation is 7.6% (inactive). Moreover, the nuclei count in test [2] stood at 92.1%; in test [3], 110%. Also, the fluorescence slope in test [4] is -0.427 (inactive). Further, the NADPH fluorescence slope in test [5] is 3.4e-05 (inactive). Besides, in test [6], the slope was 0.00534 (inactive).

In the case of `O=C(CCn1c(=O)oc2ccccc21)NCCN1CCOCC1`, in test [1], the cell count amounted to 653. The inhibition was -15.1% (inactive) in test [1], -9.1% (inactive) in test [3], -16.3% (inactive) in test [7] and -13% (inactive) in test [8]. For the same compound, the inhibition of aggregation in test [2] is 2.6% (inactive). Also, the nuclei count turned out to be 110% in test [2] and 99.8% in test [3]. Besides, the fluorescence slope in test [4] was -0.58 (inactive). The NADPH fluorescence slope in test [5] was -5.4e-05 (inactive). Besides, the slope in test [6] was 0.00667 (inactive).
